Source: PubChem BioAssay
Unmarked numbers belong to inactive results.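 The calls were made as follows: active = viability loss from added drug above about 55%, and viability with drug at most 40%, in both replicates (limit read from the data, passing the limit was not always enough); inconclusive = both conditions met in only one replicate; inactive = neither replicate meets both conditions.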

Experiment: MRP1 drug-resistance reversers in H69AR cells – cell-based, doxorubicin co-treatment, pilot screen (AID 601)
Details: H69AR cells + 2 uM doxorubicin, CellTiter-Glo, 72 h; at 10 µM; active compounds read high
With `CCCc1cc(C(=O)Nc2ccccc2SC)no1` the differential viability (reversal) was -3.34%.
Molecule `Cc1ccc(C(=O)OCC(=O)Nc2ccc3c(c2)OCO3)o1` has a differential viability (reversal) of 1.98%.
In the case of `COC(=O)C(C#N)C(=C1C(=O)CC(C)(C)CC1=O)c1ccc(O)cc1` (stereo not given), the differential viability (reversal) is reported as -3.63%.
`COC(=O)c1cc(OC)c(OC)cc1NC(=O)c1ccc(Br)o1` showed a differential viability (reversal) of -5.39%.
`COc1cccc(NC(=O)CSc2nnc(Cc3cccn3C)n2-c2ccc(F)cc2)c1` showed a differential viability (reversal) of -8.06%.
For `CCOc1ccc(N(CC(=O)OC)S(=O)(=O)c2ccc(OC)c(OC)c2)cc1`, the differential viability (reversal) was 6.15%.
With `COC(=O)C1=C(C)NC(C)=C(C(=O)OC)C1C1CC=CCC1` (stereo not given) the differential viability (reversal) was 23.3%.
For `CCCCCn1c(=O)[nH]c2cc(C(=O)NCCN3CCOCC3)ccc2c1=O`, the differential viability (reversal) was 16.1%.
For `COc1ccccc1OCC(=O)N1CCN(c2ccccc2OC)CC1`, the differential viability (reversal) was 13.2%.
`COc1cccc(-c2nc(CS(=O)(=O)CC(=O)N3CCN(c4ccccn4)CC3)c(C)o2)c1` gave a differential viability (reversal) of 12.7%.
Work on `CC1C(=O)C(C)C(c2cccs2)NC1c1cccs1` (stereo not given) yielded a differential viability (reversal) of 3.58%.
`COc1ccc(N2C(=O)CCC(C(=O)N3CCCCC3)C2c2ccc(OC)c(OC)c2)cc1` (stereo not given) gave a differential viability (reversal) of 2.14%.
`COc1cccc(NC(=O)c2nc3nc(C)cc(C(F)F)n3n2)c1` gave a differential viability (reversal) of -2.74%.
Molecule `O=C(NCCN1CCOCC1)c1ccc2c(c1)N(Cc1ccccc1F)C(=O)CS2` has a differential viability (reversal) of -7.79%.
In the case of `CCn1cc(C(=O)NCc2ccccc2OC)c(=O)c2cc(S(=O)(=O)N(C)C)ccc21`, the differential viability (reversal) is reported as 9.22%.
`CC1Cn2c(nnc2-c2ccc(F)cc2)S1` (stereo not given) gave a differential viability (reversal) of -1.42%.
`COc1ccc(NC(=O)CN(c2ccc(C(C)C)cc2)S(=O)(=O)c2c(C)noc2C)cc1OC` showed a differential viability (reversal) of -6.37%.
`Cc1cc(C)c(C(=O)Nc2ccc(S(=O)(=O)Nc3onc(C)c3C)cc2)c(C)c1` gave a differential viability (reversal) of 6.5%.
`COc1ccc(C2CC(c3ccco3)n3ncnc3N2)cc1` (stereo not given) showed a differential viability (reversal) of -3.17%.
`CCCCn1c(CN2CCN(c3ccccc3)CC2)nc2c1c(=O)n(C)c(=O)n2C` showed a differential viability (reversal) of 19.2%.
Work on `Cc1ccccc1NC(=O)C1CCCN(S(=O)(=O)c2cnc[nH]2)C1` (stereo not given) yielded a differential viability (reversal) of 1.39%.
For `CCOC(=O)C1CCCN(C(=O)c2cn(C)c(=O)c3cc(OC)c(OC)cc23)C1` (stereo not given), the differential viability (reversal) was -9.49%.
`O=C(C1CCN(S(=O)(=O)c2cccc3cccnc23)CC1)N1CCN(C2CCCCC2)CC1` showed a differential viability (reversal) of 2.56%.
`Cc1nnc2n(-c3ccc(Cl)cc3)c(=O)c3c4c(sc3n12)CN(C)CC4` gave a differential viability (reversal) of -11.4%.
For `COc1ccc(OC)c(NC(=O)c2nnn(Cc3ccc(Br)cc3F)c2N)c1`, the differential viability (reversal) was 16.7%.
Molecule `CCCOc1ccc2ccccc2c1/C=N/n1cnnc1` has a differential viability (reversal) of 3.08%.
Work on `CCOC(=O)C(C)(C)Sc1nc2c(cnn2-c2ccc(Cl)cc2)c(=O)[nH]1` yielded a differential viability (reversal) of -3.56%.
Work on `Cc1cccc(N2C(=O)CC(N3CCN(c4cccc(C(F)(F)F)c4)CC3)C2=O)c1` (stereo not given) yielded a differential viability (reversal) of 6.09%.
In the case of `CC(=O)N1c2c(cc(Br)cc2S(=O)(=O)N2CCN(c3ccccn3)CC2)CC1C` (stereo not given), the differential viability (reversal) is reported as -3.56%.
With `O=C(O)c1ccc2c(c1)C(=O)N(c1ccc(Cl)cn1)C2=O` the differential viability (reversal) was -0.91%.
For `CC(=O)c1sc(NC(=O)C2COc3ccccc3O2)nc1C` (stereo not given), the differential viability (reversal) was 11.4%.
Work on `COc1ccc(OC)c2[nH]c(=O)c(CCNC(=O)C(C)C)cc12` yielded a differential viability (reversal) of -1.89%.
Molecule `COc1ccc(NC(=O)c2cc(C3CC3)on2)c(OC)c1` has a differential viability (reversal) of -7.87%.
Molecule `Cc1noc(C(=O)Nc2ccc3c(c2)OCO3)c1Cl` has a differential viability (reversal) of -0.25%.
`CCC(CC)C(=O)NCCc1cc2ccc(C)cc2[nH]c1=O` showed a differential viability (reversal) of -5.36%.
`CCCS(=O)(=O)N1CCN(C(=O)c2cccnc2)CC1` showed a differential viability (reversal) of 5.65%.
In the case of `CCCCn1c2c(c3ccccc31)CCc1nonc1-2`, the differential viability (reversal) is reported as -2.16%.
Work on `COc1ccc(-c2[nH]c(-c3cccc(OC)c3)nc2SCC(=O)NCc2ccco2)cc1` yielded a differential viability (reversal) of -2.42%.
`CC1=C(C(=O)OCc2ccccc2)C(c2ccco2)n2ncnc2N1` (stereo not given) gave a differential viability (reversal) of 23%.
`Cc1c(C)n(C)c2ccc(C(=O)NCc3cccs3)cc12` gave a differential viability (reversal) of 16.1%.
